Results as given in PubChem BioAssay.
Several values for one entry are separate records, joined by “and”; a condition that tells them apart may be missing. Equal entries are not always repeated. Activity calls are given as the source filed them.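 Rule for the calls: active = mean z-score across replicates of 1.96 or higher in either the MELAS or the Rieske mutant cell line; inactive = the rest.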

Test: MELAS cybrid and Rieske KO viability enhancers – cell-based, MELAS cybrids, Rieske KO mouse fibroblasts, CellTiter-Glo, primary screen (AID 1508586);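 note: test concentration not given here; z relative to plate mean and SD of compound and empty wells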
Conditions: MELAS cybrid survival, low glucose, CellTiter-Glo 48 h; stronger effect = higher value

Row | Structure (SMILES) | z-score
1 | C[C@@H]1[C@H](O)[C@@H](C)/C=C/C=C/C=C/C=C/C=C/C=C/C=C/[C@H](O[C@@H]2O[C@H](C)[C@@H](O)[C@H](N)[C@@H]2O)C[C@@H]2O[C@](O)(C[C@@H](O)C[C@@H](O)[C@H](O)CC[C@@H](O)C[C@@H](O)CC(=O)O[C@H]1C)C[C@H](O)[C@H]2C(=O)O | -0.838 (inactive)
2 | CC[C@@]1(O)C[C@H](O[C@H]2C[C@H](N(C)C)[C@H](O[C@H]3C[C@H](O)[C@H](O[C@H]4CCC(=O)[C@H](C)O4)[C@H](C)O3)[C@H](C)O2)c2c(cc3c(c2O)C(=O)c2c(O)cccc2C3=O)[C@H]1C(=O)OC | 0.116
3 | C[C@H]1O[C@@H](O[C@H]2[C@@H](O)C[C@H](O[C@H]3[C@@H](O)C[C@H](O[C@H]4CC[C@@]5(C)[C@H](CC[C@@H]6[C@@H]5C[C@@H](O)[C@]5(C)[C@@H](C7=CC(=O)OC7)CC[C@]65O)C4)O[C@@H]3C)O[C@@H]2C)C[C@H](O)[C@@H]1O | -1.21 (inactive)
4 | CCC[C@@H]1C[C@@H](C(=O)N[C@@H]([C@H]2O[C@H](SC)[C@H](O)[C@@H](O)[C@H]2O)[C@H](C)Cl)N(C)C1 | -0.831 (inactive) and -0.519 (inactive)
5 | C[C@H]1C[C@H]2[C@@H]3CCC4=CC(=O)C=C[C@]4(C)[C@@]3(F)[C@@H](O)C[C@]2(C)[C@@]1(O)C(=O)CO | -0.582 (inactive)
6 | CC(C)C[C@H]1C(=O)N2CCC[C@H]2[C@]2(O)O[C@](NC(=O)[C@@H]3C=C4c5cccc6[nH]c(Br)c(c56)C[C@H]4N(C)C3)(C(C)C)C(=O)N12 | -0.164 (inactive)
